Results taken from PubChem BioAssay (NCATS).
Values joined by “and” are separate entries in the source; they are usually repeats but may differ in a detail not shown here. Equal values may be shown once. Records with an inconclusive call do not appear. A number with no mark means an inactive call. Active and inactive are the calls of the source. Calls follow the shape of the dose curve; as a rule, active = well fitted curve in the direction sought with a large enough effect; inconclusive = small, poorly fitted or top-dose-only effect, or another doubt; inactive = no such curve, though single readings can be large; an effect the other way counts as inactive or inconclusive.

What was measured:
[1] = Viability qHTS for spleen associated tyrosine kinase inhibitor (SYKi) naive MV4-11 cells (AID 1963823); also: nearly all actives have a fitted effect of over 40% in size
Summary of the method: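 Luminescence from CellTiter-Glo, developed 10 min at room temperature, gave viability of MV4-11 cells never exposed to SYK inhibitor. Cells (500/well) had been incubated with compounds for 72 hr under standard culture conditions.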

[2] = Viability qHTS for spleen associated tyrosine kinase inhibitor (SYKi) drug resistant MV4-11 cells (AID 1963824); also: nearly all actives have a fitted effect of over 35% in size
Summary of the method: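 CellTiter-Glo luminescence, read 10 min after reagent addition, reports viability after a 72 hr compound exposure. Cells are an MV4-11 line made resistant to SYK inhibition, seeded at 500 per well onto compound-containing plates.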

[3] = Cellular viability qHTS for adrenocortical cancer (ACC) cell line NCI-H295R (AID 1963990); also: nearly all actives have a fitted effect of over 60% in size
Summary of the method: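 Readout: CellTiter-Glo luminescence, 20 min RT. Exposure: 48 h, 37C/5% CO2. Cells: NCI-H295R, ITS-DMEM serum-free. Range: up to 46 uM. Analysis: 4PL fit, IC50 plus efficacy.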

[4] = Cellular viability qHTS for adrenocortical cancer (ACC) cell line SW-13 (AID 1963989); conditions: SW-13 ACC cells viability, CellTiter-Glo, 48 h; activity (max response): active compounds read low; also: nearly all actives have a fitted effect of over 65% in size;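 as to activity (max response): cells grown in serum-free medium with ITS supplement; % is scaled to controls: 0 for no effect and ±100 for the full control effect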
Summary of the method: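 Compound titrations (up to 46 uM final, in DMSO) were applied to SW-13 cells for 48 h at 37C/5% CO2. Reading used CellTiter-Glo after 20 min at room temperature; fitted curves yielded IC50 and efficacy.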
Potency is read from the fitted curve at half-maximal effect.

Compound | Potency [1] | Potency [2] | Potency [3] | Potency [4] | activity (max response) [4] [%]
COc1ccc2cc1Oc1ccc(cc1)C[C@H]1c3c(cc4c(c3Oc3cc5c(cc3OC)CCN(C)[C@@H]5C2)OCO4)CCN1C | 11.9 µM (active) | 9.44 µM (active) | 18.4 µM (active) | – | –
CC(C)c1c(C(=O)Nc2ccccc2)c(-c2ccccc2)c(-c2ccc(F)cc2)n1CC[C@@H](O)C[C@@H](O)CC(=O)O | 2.99 µM (active) and 1.93 µM (active) and 1.82 µM (active) | 2.11 µM (active) and 1.09 µM (active) and 910 nM (active) | inactive | – | –
C=CC(=O)Nc1cccc(Nc2nc(Nc3ccc(OCCOC)cc3)ncc2F)c1 | 0.468 µM (active) | 0.651 µM (active) | 3.98 µM (active) | 15.8 µM (active) | –
CC1(C)S[C@@H]2[C@H](NC(=O)Cc3ccccc3)C(=O)N2[C@H]1C(=O)O (tested in a mixture with another compound) | inactive | inactive | inactive | – | 7.44
Cc1ccc2c(Br)cc(Br)c(O)c2n1 | 16.8 µM (active) | 11.9 µM (active) | 1.64 µM (active) | – | –
CCNC(=O)Nc1ccc(-c2nc3c(c(N4CCOC[C@@H]4C)n2)CCN(C2COC2)C3)cc1 | 0.934 µM (active) | 1.86 µM (active) | 3.55 µM (active) | – | –
O=c1[nH]sc2cc(Cl)ccc12 | inactive | inactive | 3.26 µM (active) | – | –
Cc1nnn(C)c1-c1cnc2c3ccc(C(C)(C)O)cc3n([C@H](c3ccccc3)C3CCOCC3)c2c1 | 0.0042 µM (active) | 0.003 µM (active) | 0.178 µM (active) | – | –
Cc1nc(-c2cccnc2)sc1C(=O)Nc1ccccc1-c1cn2c(CN3CCOCC3)csc2n1 | inactive | inactive | inactive | – | –
O=C(NOCCO)c1ccc2cncn2c1Nc1ccc(I)cc1F | 2.06 µM (active) | 0.105 µM (active) | inactive | – | –
COc1c2occc2c(OC)c2c(=O)cc(C)oc12 | inactive | inactive | inactive | – | –
C[C@H]1CNC(=O)c2cnn3ccc(nc23)N[C@H](C)c2cc(F)ccc2O1 | 0.525 µM (active) | 0.934 µM (active) | 8.91 µM (active) | – | –
CC(=O)[C@]1(O)Cc2c(O)c3c(c(O)c2[C@@H](O[C@H]2C[C@H](N)[C@H](O)[C@H](C)O2)C1)C(=O)c1ccccc1C3=O | 0.075 µM (active) | 119 nM (active) and 83.3 nM (active) | 1.84 µM (active) and 2.24 µM (active) | – | –
CCO[C@@H]1O[C@H](C(COCc2ccccc2)OCc2ccccc2)[C@H](OCc2ccccc2)[C@H]1O (stereo partly drawn) | 15 µM (active) | 11.9 µM (active) | 23.1 µM (active) | – | –
Cc1nc2ccc(-n3ncc(C(=O)c4cc5ccccc5[nH]4)c3N)cc2[nH]1 | 2.59 µM (active) | 2.59 µM (active) and 4.68 µM (active) | inactive | – | –
CC(C)(C)C(O)/C=C/c1ccc2c(c1)OCO2 (stereo not drawn) | inactive | inactive | inactive | – | –
CCc1cc(S(=O)(=O)O)c2cc(C(C)C)cccc1-2 | inactive | inactive | inactive | – | –
CCN(CC)C(=O)/C(C#N)=C/c1cc(O)c(O)c([N+](=O)[O-])c1 | inactive | 16.8 µM (active) | inactive | – | 3.46
Cc1c(CN2CCC(Nc3ncnc4sc(CC(F)(F)F)cc34)CC2)ccc2c1cc(C#N)n2Cc1cn[nH]c1 | 0.525 µM (active) | 0.468 µM (active) | 6.31 µM (active) | – | –
O=C(Nc1ncc(SCCN2CCCC2)s1)[C@]1(c2ccc(S(=O)(=O)C3CC3)cc2)C[C@H]1C1CCCCC1 | 7.42 µM (active) | 8.33 µM (active) | 7.08 µM (active) | – | –
CC/C(=C(/CC)c1ccc(O)cc1)c1ccc(O)cc1 | 16.6 µM (active) | 18.6 µM (active) | 3.66 µM (active) and 8.91 µM (active) | – | –
CC(=O)C1CCC2C3CCC4=CC(=O)CCC4(C)C3CCC12C (stereo not drawn) | 16.6 µM (active) | 9.34 µM (active) | inactive | – | –
COc1cc2c(cc1OC)-c1cc(=Nc3c(C)cc(C)cc3C)n(C)c(=O)n1CC2 | 9.44 µM (active) | 10.6 µM (active) | 20.6 µM (active) | – | –
C=CC[C@@H]1/C=C(\C)C[C@H](C)C[C@H](OC)[C@H]2O[C@@](O)(C(=O)C(=O)N3CCCC[C@H]3C(=O)O[C@H](/C(C)=C/[C@@H]3CC[C@@H](O)[C@H](OC)C3)[C@H](C)[C@@H](O)CC1=O)[C@H](C)C[C@@H]2OC | 18.6 µM (active) | 14.8 µM (active) | inactive | – | –
CCN1/C(=C/C=C/c2sc3ccccc3[n+]2CC)Sc2ccccc21 | 0.0184 µM (active) | 0.058 µM (active) | 10 µM (active) | – | –
C[C@@H]1C[C@H](N)C[C@H](c2ccncc2NC(=O)c2ccc(F)c(-c3c(F)cccc3F)n2)C1 | 1.18 µM (active) | 2.63 µM (active) | 28.2 µM (active) | – | –
CC#C[C@@H](CC(=O)O)c1ccc(OCc2cccc(-c3ccc(C(F)(F)F)cc3)c2)cc1 | 18.6 µM (active) | 16.6 µM (active) | 31.6 µM (active) | – | –
CNC(=O)c1cccc2cc(Oc3ccnc4cc(OCC5(N)CC5)c(OC)cc34)ccc12 | 13 µM (active) | 14.8 µM (active) and 20.6 µM (active) | 22.4 µM (active) | – | –

Compound | Potency [1] | Potency [2] | Potency [3] | Potency [4] | activity (max response) [4] [%]
N#CN1CCC[C@@H](n2nc(-c3ccc(Oc4ccc(F)cc4F)cc3)c(C(N)=O)c2N)C1 | 13 µM (active) | 18.6 µM (active) | inactive | – | –
Cc1nc(NC(=O)N2CCCC2C(N)=O)sc1-c1ccnc(C(C)(C)C(F)(F)F)c1 (stereo not drawn) | 18.6 µM (active) | 9.2 µM (active) | 12.6 µM (active) | – | –
COC1CCN(C(=O)c2cc(Cc3n[nH]c(=O)c4ccccc34)ccc2F)CC1 | 18.6 µM (active) | 14.8 µM (active) | inactive | – | –
O=C(Nc1ccc(Oc2ccc(Cl)cc2)c(Cl)c1)c1cc(I)cc(I)c1O | inactive | inactive | 20.6 µM (active) | – | –
Cc1ccc(NS(=O)(=O)c2cccc(C#N)c2)c2[nH]cc(C#N)c12 | 0.166 µM (active) | 0.235 µM (active) | 0.112 µM (active) | – | –
CNC[C@H](O)c1cccc(O)c1 | 0.531 µM (active) | inactive | inactive | – | –
N#C/C(=C1/SC[C@@H](c2ccc(Cl)cc2Cl)S1)n1ccnc1 | 11.9 µM (active) | 13.3 µM (active) | inactive | – | –
Cc1[nH]c(/C=C2\C(=O)Nc3ccc(S(=O)(=O)Cc4c(Cl)cccc4Cl)cc32)c(C)c1C(=O)N1CCC[C@@H]1CN1CCCC1 | 0.934 µM (active) | 1.86 µM (active) | 7.08 µM (active) | – | –
COc1ccc2c(c1)[C@]1(C[C@H]1c1ccc3c(/C=C/c4ccc(CN5C[C@@H](C)O[C@@H](C)C5)cc4)n[nH]c3c1)C(=O)N2 | 0.105 µM (active) | 0.332 µM (active) | 6.31 µM (active) | – | –
COc1cc(OC)cc(N(CCNC(C)C)c2ccc3ncc(-c4cnn(C)c4)nc3c2)c1 | 5.25 µM (active) | 4.11 µM (active) | 22.4 µM (active) | – | –
C[C@]12CC[C@@H]3c4ccc(O)cc4CC[C@H]3[C@@H]1CC[C@@H]2O | 16.6 µM (active) | 14.8 µM (active) | 7.94 µM (active) | – | –
COc1ccccc1C(=O)Nc1cc2c(cc1N1CCNC[C@H]1C)n(C)c(=O)n2C | 5.9 µM (active) | 11.8 µM (active) | inactive | – | –
CC(C)[C@H]1C(=O)N[C@@H](CCCN=C(N)N)C(=O)NCC(=O)N[C@@H](CC(=O)O)C(=O)N[C@H](Cc2ccccc2)C(=O)N1C | inactive | inactive | inactive | – | –
CCOC(=O)[C@H](CCc1ccccc1)N[C@@H](C)C(=O)N(CC(=O)O)C1Cc2ccccc2C1 | inactive | inactive | inactive | – | –
N#Cc1ccc(-c2c(-c3ncn[nH]3)sc(N3CCOCC3)c2C#N)c(F)c1 | 3.26 µM (active) and 3.32 µM (active) | 2.06 µM (active) and 5.9 µM (active) | 4.47 µM (active) | – | –
Oc1ccc(CCNCCCCCCNCCc2ccccc2)cc1O | 26.6 µM (active) | 21.1 µM (active) | 16.4 µM (active) | – | –
Cc1cc(F)c(C(=O)Nc2cccc(-c3nncn3C(C)C)n2)cc1-n1cnc(C2CC2)c1 | 5.25 µM (active) | 5.25 µM (active) | 14.1 µM (active) | – | –
CN(C)CCCOc1ccc(-c2ccc3ncc4c(c3c2)n(C2CCOCC2)c(=O)n4C)cn1 | 1.15 µM (active) | 2.04 µM (active) | 1.8 µM (active) | – | –
Nc1nccn2c(C3CCC(C(=O)O)CC3)nc(-c3cc4cccc(Cl)c4[nH]3)c12 (stereo not drawn) | 0.934 µM (active) | 580 nM (active) and 1.48 µM (active) | 12.6 µM (active) | – | –
CC(C)NC(=O)C1CCC(n2c(NC(=O)c3ccc(F)cc3)nc3ccc(CN4CCC(C(C)(C)O)CC4)cc32)CC1 (stereo not drawn) | 1.02 µM (active) | 2.04 µM (active) | 10.1 µM (active) | – | –
CCCCCCCCCCOCC(O)CN (stereo not drawn) | 23.7 µM (active) | 26.6 µM (active) | 18.4 µM (active) | – | –
Cn1cc(-c2cnn3c(N)c(Br)c(C4CCCNC4)nc23)cn1 (stereo not drawn) | 0.291 µM (active) | 0.461 µM (active) | inactive | – | –
CN(C)CCCN1c2ccccc2CCc2ccc(Cl)cc21 | 16.6 µM (active) | 10.6 µM (active) and 14.8 µM (active) | 25.1 µM (active) | – | –
CCOC(=O)c1ccc(N)cc1 | inactive | inactive | inactive | – | –
CCCCCCCCCCCCCCCCN | inactive | inactive | inactive | – | –
CC(=O)N1c2ccc(-c3ccc(C(=O)O)cc3)cc2[C@H](Nc2ccc(Cl)cc2)C[C@@H]1C | 0.0525 µM (active) | 0.059 µM (active) | 3.98 µM (active) | – | –
C[C@@H]1CCC[C@H](C)N1 | inactive | inactive | inactive | – | –
